# Assay results published in the supplement of paper PMC11402862.
# Legend:
# Assay in all cases: luciferase reporter transactivation, fold of solvent control; higher = stronger receptor activation
# Conditions in all cases: HEK293T, exposure time: 24 h
# CAR LBD (GAL4 fusion) = tested on: CAR LBD (GAL4 fusion)
# Method in brief: (§1)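 In 96-well plates, HEK293T cells were transiently transfected with a GAL4 fusion of one human nuclear receptor ligand-binding domain, a GAL4-(UAS)5-TK firefly luciferase reporter and a Renilla luciferase plasmid. After 24 h of exposure to compound at 1 to 500 µM in DMEM with 0.5% DMSO, firefly luciferase was normalised to Renilla luciferase. Transactivation is reported as fold of solvent control, averaged over biological replicates.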
# [1] = tested on: LXRalpha LBD (GAL4 fusion)
# Method in brief: as §1
# [2] = tested on: PPARdelta LBD (GAL4 fusion)
# Method in brief: as §1
# PXR LBD (GAL4 fusion) = PXR LBD (GAL4 fusion) (UniProt O75469)
# Chain of PXR LBD (GAL4 fusion) (O75469 whole entry, looked up, the tested form may be a part): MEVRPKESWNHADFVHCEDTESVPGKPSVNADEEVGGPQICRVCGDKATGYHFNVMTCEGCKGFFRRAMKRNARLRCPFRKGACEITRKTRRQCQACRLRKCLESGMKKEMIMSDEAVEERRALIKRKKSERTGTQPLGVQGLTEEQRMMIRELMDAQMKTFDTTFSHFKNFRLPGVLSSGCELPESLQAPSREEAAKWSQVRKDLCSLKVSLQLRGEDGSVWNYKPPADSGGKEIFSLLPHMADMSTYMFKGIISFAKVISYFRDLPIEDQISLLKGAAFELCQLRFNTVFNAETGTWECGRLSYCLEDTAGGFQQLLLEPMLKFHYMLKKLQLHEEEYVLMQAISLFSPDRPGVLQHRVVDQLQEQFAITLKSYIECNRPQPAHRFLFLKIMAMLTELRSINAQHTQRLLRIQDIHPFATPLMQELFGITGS
# Method in brief: as §1
# RARalpha (GAL4 fusion) = tested on: RARalpha (GAL4 fusion)
# Method in brief: as §1
smiles,measurement,setting,value
NS(=O)(=O)C(F)(F)C(F)(F)C(F)(F)C(F)(F)C(F)(F)C(F)(F)C(F)(F)C(F)(F)F [perfluorooctane sulfonamide],luciferase reporter transactivation,CAR LBD (GAL4 fusion); concentration: 1 µM,1.08
same,luciferase reporter transactivation,CAR LBD (GAL4 fusion); concentration: 2.5 µM,1.29
same,luciferase reporter transactivation,CAR LBD (GAL4 fusion); concentration: 5 µM,1.18
same,luciferase reporter transactivation,CAR LBD (GAL4 fusion); concentration: 10 µM,1.06
same,luciferase reporter transactivation,CAR LBD (GAL4 fusion); concentration: 100 µM,0.995
same,luciferase reporter transactivation,[1]; concentration: 1 µM,1.05
same,luciferase reporter transactivation,[1]; concentration: 2.5 µM,0.997
same,luciferase reporter transactivation,[1]; concentration: 5 µM,1.08
same,luciferase reporter transactivation,[1]; concentration: 10 µM,1.03
same,luciferase reporter transactivation,[1]; concentration: 100 µM,1.09
same,luciferase reporter transactivation,[2]; concentration: 1 µM,1.15
same,luciferase reporter transactivation,[2]; concentration: 2.5 µM,1.03
same,luciferase reporter transactivation,[2]; concentration: 5 µM,0.974
same,luciferase reporter transactivation,[2]; concentration: 10 µM,0.826
same,luciferase reporter transactivation,[2]; concentration: 100 µM,0.935
same,luciferase reporter transactivation,PXR LBD (GAL4 fusion); concentration: 1 µM,0.779
same,luciferase reporter transactivation,PXR LBD (GAL4 fusion); concentration: 2.5 µM,0.819
same,luciferase reporter transactivation,PXR LBD (GAL4 fusion); concentration: 5 µM,0.699
same,luciferase reporter transactivation,PXR LBD (GAL4 fusion); concentration: 10 µM,0.703
same,luciferase reporter transactivation,PXR LBD (GAL4 fusion); concentration: 100 µM,0.74
same,luciferase reporter transactivation,RARalpha (GAL4 fusion); concentration: 1 µM,1.02
same,luciferase reporter transactivation,RARalpha (GAL4 fusion); concentration: 2.5 µM,0.969
same,luciferase reporter transactivation,RARalpha (GAL4 fusion); concentration: 5 µM,1.32
same,luciferase reporter transactivation,RARalpha (GAL4 fusion); concentration: 10 µM,1.47
same,luciferase reporter transactivation,RARalpha (GAL4 fusion); concentration: 100 µM,1.71
O=C(O)C(F)(F)C(F)(F)F [perfluoropropanoic acid],luciferase reporter transactivation,CAR LBD (GAL4 fusion); concentration: 1 µM,0.94
same,luciferase reporter transactivation,CAR LBD (GAL4 fusion); concentration: 5 µM,0.855
same,luciferase reporter transactivation,CAR LBD (GAL4 fusion); concentration: 10 µM,0.923
same,luciferase reporter transactivation,CAR LBD (GAL4 fusion); concentration: 25 µM,0.983
same,luciferase reporter transactivation,CAR LBD (GAL4 fusion); concentration: 50 µM,1.12
same,luciferase reporter transactivation,CAR LBD (GAL4 fusion); concentration: 100 µM,1.11
same,luciferase reporter transactivation,CAR LBD (GAL4 fusion); concentration: 250 µM,1.15
same,luciferase reporter transactivation,CAR LBD (GAL4 fusion); concentration: 500 µM,1.31
same,luciferase reporter transactivation,[1]; concentration: 1 µM,0.9
same,luciferase reporter transactivation,[1]; concentration: 5 µM,0.907
same,luciferase reporter transactivation,[1]; concentration: 10 µM,0.949
same,luciferase reporter transactivation,[1]; concentration: 25 µM,0.933
same,luciferase reporter transactivation,[1]; concentration: 50 µM,1
same,luciferase reporter transactivation,[1]; concentration: 100 µM,0.953
same,luciferase reporter transactivation,[1]; concentration: 250 µM,0.94
same,luciferase reporter transactivation,[1]; concentration: 500 µM,0.97
same,luciferase reporter transactivation,[2]; concentration: 1 µM,0.959
same,luciferase reporter transactivation,[2]; concentration: 5 µM,1.14
same,luciferase reporter transactivation,[2]; concentration: 10 µM,1.27
same,luciferase reporter transactivation,[2]; concentration: 25 µM,1.2
same,luciferase reporter transactivation,[2]; concentration: 50 µM,1.26
same,luciferase reporter transactivation,[2]; concentration: 100 µM,1.21
same,luciferase reporter transactivation,[2]; concentration: 250 µM,1.22
same,luciferase reporter transactivation,[2]; concentration: 500 µM,1.31
same,luciferase reporter transactivation,PXR LBD (GAL4 fusion); concentration: 1 µM,0.362
same,luciferase reporter transactivation,PXR LBD (GAL4 fusion); concentration: 5 µM,0.532
same,luciferase reporter transactivation,PXR LBD (GAL4 fusion); concentration: 10 µM,0.495
same,luciferase reporter transactivation,PXR LBD (GAL4 fusion); concentration: 25 µM,0.632
same,luciferase reporter transactivation,PXR LBD (GAL4 fusion); concentration: 50 µM,0.626
same,luciferase reporter transactivation,PXR LBD (GAL4 fusion); concentration: 100 µM,0.695
same,luciferase reporter transactivation,PXR LBD (GAL4 fusion); concentration: 250 µM,0.601
same,luciferase reporter transactivation,PXR LBD (GAL4 fusion); concentration: 500 µM,0.727
same,luciferase reporter transactivation,RARalpha (GAL4 fusion); concentration: 1 µM,0.332
same,luciferase reporter transactivation,RARalpha (GAL4 fusion); concentration: 5 µM,0.321
same,luciferase reporter transactivation,RARalpha (GAL4 fusion); concentration: 10 µM,0.367
same,luciferase reporter transactivation,RARalpha (GAL4 fusion); concentration: 25 µM,0.387
same,luciferase reporter transactivation,RARalpha (GAL4 fusion); concentration: 50 µM,0.632
same,luciferase reporter transactivation,RARalpha (GAL4 fusion); concentration: 100 µM,0.652
same,luciferase reporter transactivation,RARalpha (GAL4 fusion); concentration: 250 µM,0.977
same,luciferase reporter transactivation,RARalpha (GAL4 fusion); concentration: 500 µM,0.946
